In paper PMC4552634, “A New Set of Chemical Starting Points with Plasmodium falciparum Transmission-Blocking Potential for Antimalarial Drug Discovery” (PLoS ONE, 2015):
In all, about 13,000 compounds went through this assay and about 3,200 (25%) showed an effect of 50% or more. Some of the results follow.

test system: P. falciparum stage V gametocytes; set-up: BacTiter-Glo ATP luminescence viability of purified stage V gametocytes in 384-well plates, per cent inhibition versus DMSO; details: 48 h, 5 µM; inhibitor

Structure (SMILES) | % Inhibition [%]
CCOc1cccc(C(=O)Nc2ccc(-c3nc4ccccc4[nH]3)cc2)c1 [TCMDC-123752] | 24.98
CCc1c[nH]c2c(N(c3ccccc3)S(C)(=O)=O)cc(C(=O)N[C@@H](Cc3ccccc3)[C@H](O)CNC(C)(C)CCCC(C)C)cc12 [TCMDC-135319] | 124.7
c1ccc(Oc2ccc(Nc3ccnc4cc(-c5csc(CNCCN6CCOCC6)n5)ccc34)cc2)cc1 [TCMDC-138407] | 5.088
Cn1cc(CN2CCCC(COC(c3ccccc3)c3ccccc3)C2)cn1 (centres unmarked) [TCMDC-136042] | 17.19
O=C(/C=C/c1ccc(Cl)c(Cl)c1)NCCCCCN1CCC(NC(=O)Nc2cccc(F)c2)CC1 [TCMDC-135704] | -72.87
CC(C)(C)c1ccc(CN2CCC(CNC(=O)c3cc(-c4cccc(Cl)c4)cs3)C2)cc1 (centres unmarked) [TCMDC-134446] | 98.88
CCN(CC)C(=NC(=N)Nc1ccc(Cl)cc1)NCCCCCCCCNC(=NC(=N)Nc1ccc(Cl)cc1)N(CC)CC [TCMDC-131812] | 116.8
CN(C)CCOc1cc(NC(=O)Nc2ccc(Cl)cc2C(F)(F)F)ccc1I [TCMDC-139125] | -26.77
COc1cc(CCNc2nc(NCc3cccc4ccccc34)nc(N3CCC(N)CC3)n2)ccc1O [TCMDC-133444] | -7.002
C[C@H](N[C@H]1CCCc2c1[nH]c1ccc(Br)cc21)c1ccccc1 [TCMDC-138915] | -58.95
CCc1ccc(NC(=O)c2cccc(CN3CCCN(Cc4cccc(O)c4)CC3)c2)cc1 [TCMDC-135989] | -33.27
CC(C)CCN1CCCN(Cc2ccc(C(=O)Nc3ccc(C(C)(C)C)cc3)cc2)CC1 [TCMDC-136444] | 35.23
CN(C)CC(=O)N(Cc1ccc(Cl)c(Cl)c1)Cc1csc(-c2ccc(CNCc3ccccc3)cc2)n1 [TCMDC-141814] | 21.62
CCCn1c(Sc2ccc(C#N)c([N+](=O)[O-])c2)nnc1-c1ccc(OC)cc1 [TCMDC-135582] | 31.08
Cc1[nH]c(C)c(-c2ccc(-c3ccc(Cl)cc3)nc2)c(=O)c1Br [TCMDC-136159] | 67.06
N#CC(c1ccc(F)cc1)c1ccc2c(C(F)(F)F)cc(C(F)(F)F)nc2n1 (stereo not drawn) [TCMDC-123761] | -46.13
O=C(Nc1ccccc1)N(Cc1ccccc1-c1cccc(CNC2CCCC2)c1)C1CCN(Cc2ccccc2)CC1 [TCMDC-140581] | 108.7
CCOCn1c(-c2ccccc2)cc2c3c(N)nc(N)nc3ccc21 [TCMDC-137979] | 108.5
O=C(Nc1cccc(CN2CCCN(Cc3cccc(O)c3)CC2)c1)c1ccc(-c2ccccc2)cc1 [TCMDC-141848] | 31.74
Cc1cc(NC(=O)c2cccs2)ccc1OC1CCN(Cc2ccc(F)cc2)CC1 [TCMDC-133743] | 2.358
CC(C)(C)OC(=O)NCc1ccc(Nc2nnc(-c3cccc(C(=O)NCc4cc(C(F)(F)F)cc(C(F)(F)F)c4)c3)o2)cc1 [TCMDC-135229] | 97.34
COc1cc(Nc2nccc(N3CCC(NC(=O)Nc4cccc(C(C)=O)c4)C3)n2)cc(OC)c1OC (stereo not drawn) [TCMDC-133621] | -9.129

Structure (SMILES) | % Inhibition [%]
COc1cc(C)cc(CN2CCC(Cc3ccccc3)CC2)c1O [TCMDC-124540] | -75.55
COc1ccc2c(NN=Cc3ccc(F)cc3)cc(C)nc2c1 [TCMDC-142086] | 107.2
N#Cc1ccc(N2CCN(Cc3cccc(-c4ccc(-c5nc6ccccc6[nH]5)cc4)c3)CC2)nc1.O=C(O)C(F)(F)F [TCMDC-133937] | 5.421
Cc1ccc2c(NN=Cc3cccc(Cl)c3)cc(C)nc2c1 [TCMDC-142064] | 91.21
CCCOC(=O)C1=C(C)NC2=C(C(=O)CC(c3ccc(OC)c(OC)c3)C2)C1c1cccc(O)c1 (centres unmarked) [TCMDC-125632] | 53.3
CN1CC[C@@H](Oc2cc(NC(=O)Nc3ccccc3Br)ccc2Cl)C1 [TCMDC-136144] | 79.19
Cc1ccc(-n2c(C)cc(C(=O)CN3C(=O)NC(Cc4ccccc4)C3=O)c2C)cc1 (centres unmarked) [TCMDC-123563] | -21.41
O=C(Cc1ccc[n+]([O-])c1)Nc1ccc(-c2cccc(-c3nc4cc(C(F)(F)F)ccc4[nH]3)c2)cc1 [TCMDC-136991] | -49.92
CC(CN(C)C)C(=O)Nc1ccc(-c2cccc(-c3nc4ccccc4[nH]3)c2)cc1 (centres unmarked) [TCMDC-137099] | -5.672
Cc1cc(O)c(-c2cc(C(=O)Nc3cccnc3)[nH]n2)cc1C [TCMDC-124307] | 6.508
COc1cc2c(cc1S(=O)(=O)c1ccc(NC(=O)c3ccc4ccccc4c3)cc1)CCN(C)CC2 [TCMDC-133792] | 8.081
C=C[C@H]1CN2CC[C@H]1C[C@H]2[C@H](O)c1cc(-c2ccc(Cl)cc2)nc2ccc(OC)cc12 [TCMDC-139009] | 109.5
CC(C)(C)SCC(O)Cn1c2ccc(Br)cc2c2cc(Br)ccc21 (centres unmarked) [TCMDC-124058] | -64.42
O=C(c1csc(-c2cccnc2)n1)N1CCc2cc3nccc(N4CCN5CCC[C@H]5C4)c3cc21 [TCMDC-140044] | 44.75
CN(C)C(=O)c1ccc(CN(Cc2ccc(OC(C)(C)C)cc2)Cc2ccc3c(c2)OCCO3)cc1 [TCMDC-136615] | 62.57
O=C(NCc1ccccc1)OC1CNCCC1c1ccc(C(O)Cc2ccccc2)cc1 (centres unmarked) [TCMDC-141020] | 26.78
CCN(CC)CCN(Cc1ccc(-c2ccc(C(F)(F)F)cc2)cc1)C(=O)Cn1cc(Cc2cnn(C)c2)c(=O)n2nc(-c3ccccc3)cc12 [TCMDC-140690] | 119.2
Cc1cc(C)c(O)c(-c2cc(C(=O)Nc3ccc(S(=O)(=O)N4CC(C)OC(C)C4)cc3)[nH]n2)c1 (centres unmarked) [TCMDC-125184] | -32.33
CN(Cc1cccc(O)c1)C1CCN(c2cc(NC(=O)c3ccc(F)cc3)ccn2)C1 (stereo not drawn) [TCMDC-134955] | -27.34
CC(C)(C)c1ccc(CN2CCC(NC(=O)c3ccc(-c4cccc(F)c4)s3)CC2)cc1 [TCMDC-134350] | -0.6628
CCc1cn2c3c(cc(C(=O)N[C@@H](Cc4ccccc4)[C@H](O)CNC4CCCC4)cc13)N(C)S(=O)(=O)CC2 [TCMDC-135803] | 56.31
Cc1cc(C)cc(N2C(N)=NC(N)=NC2(C)C)c1 [TCMDC-137927] | 10.77

Structure (SMILES) | % Inhibition [%]
COc1ccc(CNCc2ccc(-c3ccc(CNCCc4ccccc4)cn3)cc2)cn1 [TCMDC-141647] | 26.41
COc1cccc2cc(C(=O)N[C@@H](CC(C)C)C(=O)Nc3cc(F)ccc3Br)oc12 [TCMDC-135547] | 2.093
COC(=O)[C@@H](NC(=O)[C@H](Cc1ccc(OC)c(OC)c1)Nc1ccc(C#N)c2ccccc12)c1ccc(O)cc1 [TCMDC-136637] | 53.18
Cc1c(S(=O)(=O)Nc2ccc3ccn(CCN(C)C)c3c2)sc2ccc(Cl)cc12 [TCMDC-139126] | -31.84
O=C(Nc1cc(C(F)(F)F)ccc1-n1cncn1)C1(c2ccccc2)CC1 [TCMDC-125454] | 25.16
O=C(Nc1ccc2c(c1)OCCO2)c1cc(-c2cccnc2)nc2ccc(Cl)cc12 [TCMDC-124362] | -23.33
CCc1c[nH]c2c(N3CCCS3(=O)=O)cc(C(=O)N[C@@H](Cc3ccccc3)[C@H](O)CNC(C)(C)c3cccc(C(F)(F)F)c3)cc12 [TCMDC-135172] | 20.21
COc1ccc(C(=O)c2ccc3[nH]cc(C4=CCN(C)CC4)c3c2)cc1 [TCMDC-137276] | -3.804
Cc1ccc(N2C(=O)C3C(C2=O)C2(c4ccccc4)C(=O)C3(c3ccccc3)C(c3ccccc3)=C2c2ccccc2)c(C)c1 (centres unmarked) [TCMDC-124184] | 31.21
CN(Cc1cccc(O)c1)C1CCCN(c2cc(NC(=O)c3ccc(F)cc3)ccn2)C1 (stereo not drawn) [TCMDC-134960] | -31.52
Cc1ccccc1C1CCN(C2CCC(NC(=O)/C=C/c3cccc(F)c3)CC2)CC1 (centres unmarked) [TCMDC-133505] | -47.31
O=C(Nc1cccc2ccccc12)N1CCc2cc3nccc(N4CCN5CCC[C@H]5C4)c3cc21 [TCMDC-140051] | -22.56
N=C(NCC1CC1c1ccccc1)c1cccc(C(=N)NCC2CC2c2ccccc2)n1 (centres unmarked) [TCMDC-137456] | 113.7
CC(C)NCc1cccc(-c2cccc(-c3nc4ccc(F)cc4[nH]3)c2)c1 [TCMDC-132747] | -26.37
Cc1cccc2[nH]c(-c3cccc(-c4ccc(NC(=O)CC5NC(=O)c6ccccc65)cc4)c3)nc12 (stereo not drawn) [TCMDC-137094] | -30.82
CCCCCCn1c(Sc2ccc(C#N)c([N+](=O)[O-])c2)nnc1-c1ccccc1 [TCMDC-135607] | 41.57
COc1ccc(NC(=O)[C@H](Cc2ccccc2)Nc2cc(C)nc(NCCOc3ccccc3)n2)cc1 [TCMDC-134757] | 13.17
CCCOc1ccccc1-c1nc2[nH]c3c(c2c(=O)[nH]1)CCN(C)C3 [TCMDC-138173] | 5.306
O=S1(=O)NCc2ccc(Nc3nccc(Nc4ccc5c(cnn5Cc5ccccc5)c4)n3)cc21 [TCMDC-138840] | -68.79
Cc1cccc(C(=O)Nc2ccnc(N3CCCN(Cc4cccc(O)c4)CC3)c2)c1 [TCMDC-134959] | -37.26
CCN(CC)CCCC(C)Nc1c2ccc(Cl)cc2nc2ccc(OC)cc12 (stereo not drawn) [TCMDC-125480] | 101
